Reference: PubChem BioAssay (NCI)
About 79,000 compounds went through this panel and 15% of them were active in at least one assay; those are over-represented in the sample as a whole. Active and inactive are the calls of the source. Rule as the data show it: active = growth inhibition above about 70%; inactive = the rest.

What was measured:
[1] = NCI Yeast Anticancer Drug Screen. Data for the wt1 strain (AID 149);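 also: 0% = growth of vehicle-treated wt1 cultures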; conditions: S. cerevisiae wt1 strain (SPY 50644) growth inhibition, active compounds read high
In short: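 Readout: yeast growth inhibition, normalised to vehicle controls, in the wt1 strain exposed to test compounds.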

[2] = NCI Yeast Anticancer Drug Screen. Data for the rad50EPP+ strain (AID 151);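 also: 0% = growth of vehicle-treated control cultures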; conditions: S. cerevisiae rad50 mutant strain, active compounds read high
In short: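 Compounds were applied to the rad50EPP+ yeast strain, which bears a defined DNA repair alteration, and growth inhibition was determined relative to vehicle-treated cultures.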

[3] = NCI Yeast Anticancer Drug Screen. Data for the mgt1 strain (AID 153); conditions: S. cerevisiae mgt1 mutant growth inhibition, active compounds read high
In short: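 Strain: mgt1 yeast, one of a set carrying defined DNA damage repair or cell cycle control alterations. Compound-treated growth compared with vehicle.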

[4] = NCI Yeast Anticancer Drug Screen. Data for the rad50 strain (AID 155);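 also: 0% = growth of vehicle-only cultures of the same strain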; conditions: S. cerevisiae rad50 strain growth inhibition, active compounds read high
In short: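 Compounds were tested on a yeast strain with an engineered DNA damage repair alteration; the reported value is growth inhibition normalised to vehicle treatment.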

[5] = NCI Yeast Anticancer Drug Screen. Data for the mec2-1 strain (AID 157); conditions: S. cerevisiae mec2-1 strain, active compounds read high
In short: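 Strain: mec2-1 (DNA repair/cell cycle alteration). Compound exposure, then growth measured; inhibition expressed relative to vehicle.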

[6] = NCI Yeast Anticancer Drug Screen. Data for the rad14 strain (AID 159);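 also: 0% = growth of vehicle-treated control cultures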; conditions: S. cerevisiae rad14 strain growth inhibition, active compounds read high
In short: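 Compound-treated yeast with a defined DNA-repair lesion; growth inhibition normalised to vehicle-treated cultures.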

[7] = NCI Yeast Anticancer Drug Screen. Data for the sgs1 mgt1 strain (AID 161);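 also: 0% = growth of cultures given vehicle only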; conditions: S. cerevisiae sgs1 mgt1 strain, active compounds read high
In short: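 Mutant yeast exposed to compound; growth scored against vehicle-only wells.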

[8] = NCI Yeast Anticancer Drug Screen. Data for the CLN2oe strain (AID 163);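 also: 0% = growth of vehicle-only control cultures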; conditions: S. cerevisiae CLN2oe strain, active compounds read high
In short: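 Growth of a genetically modified yeast strain is measured after compound exposure and compared with cultures given vehicle alone.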

[9] = NCI Yeast Anticancer Drug Screen. Data for the cln2 rad14 strain (AID 165);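 also: 0% = growth equal to vehicle treated cultures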; conditions: S. cerevisiae cln2 rad14 strain, active compounds read high
In short: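 Compounds are applied to the cln2 rad14 yeast strain, and growth is then compared with that of vehicle-treated cultures to give inhibition.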

[10] = NCI Yeast Anticancer Drug Screen. Data for the bub3 strain (AID 167); conditions: S. cerevisiae bub3 mutant strain, active compounds read high
In short: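 Growth of a checkpoint-deficient yeast mutant is measured after compound exposure. Values represent inhibition relative to vehicle.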

[11] = NCI Yeast Anticancer Drug Screen. Data for the wt2 strain (AID 169);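 also: 0% = growth of vehicle-treated yeast cultures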; conditions: S. cerevisiae wt2 strain growth inhibition, active compounds read high
In short: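 This strain belongs to a panel of yeast strains with defined genetic alterations in DNA damage repair or cell cycle control. Compounds are applied, and growth inhibition is measured against vehicle-treated cultures.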

[12] = NCI Yeast Anticancer Drug Screen. Data for the mlh1 strain (AID 171);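 also: 0% = growth of vehicle-treated control cultures of the same strain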; conditions: S. cerevisiae mlh1 strain growth inhibition, active compounds read high
In short: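 Growth of the mutant yeast strain after compound exposure, expressed as inhibition relative to vehicle-only controls.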

[13] = NCI Yeast Anticancer Drug Screen. Data for the sgs1 strain (AID 173);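 also: 0% = growth of vehicle-only control cultures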; conditions: S. cerevisiae sgs1 mutant, active compounds read high
In short: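 Growth of a yeast strain bearing a defined genetic alteration is measured after compound treatment. Inhibition is expressed relative to vehicle-only controls.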

[14] = NCI Yeast Anticancer Drug Screen. Data for the mlh1 rad18 strain (AID 175); conditions: S. cerevisiae mlh1 rad18 strain growth inhibition, active compounds read high
In short: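 Read-out is yeast growth inhibition, calculated against vehicle-only controls. The compound was applied to a strain engineered with DNA damage repair alterations.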

[15] = NCI Yeast Anticancer Drug Screen. Data for the rad18 strain (AID 177); conditions: S. cerevisiae rad18 mutant growth inhibition, active compounds read high
In short: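 Growth of the mutant yeast strain after compound exposure, normalised to vehicle-only cultures.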

[16] = at 5.0 µM (retest, dose inferred, filed as 0.5)
[17] = at 50.0 µM (retest, dose inferred, filed as 5.0)

Measured: growth inhibition

Cc1ccc(NC(c2ccccc2)c2ccc3cccnc3c2O)cc1 (stereo not drawn)
active: [7]; at 50.0 µM 79.7%
inactive: [1]; at 1.2 µM 1% | [1]; at 3.7 µM 4% | [1]; at 11.0 µM 4% | [1]; at 33.0 µM 1% | [1]; at 100.0 µM 1% | [2]; at 1.2 µM -3% | [2]; at 3.7 µM -1% | [2]; at 11.0 µM -4% | [2]; at 33.0 µM -3% | [2]; at 100.0 µM -2% | [3]; at 1.2 µM 0% | [3]; at 3.7 µM 2% | [3]; at 11.0 µM 1% | [3]; at 33.0 µM 2% | [3]; at 100.0 µM 0% | [4]; at 1.2 µM 1% | [4]; at 3.7 µM -2% | [4]; [16] 18% | [4]; at 11.0 µM 6% | [4]; at 33.0 µM -2% | [4]; [17] 29% | [4]; at 50.0 µM 67.1% | [4]; at 100.0 µM -3% | [5]; at 1.2 µM 1% | [5]; at 3.7 µM 2% | [5]; [16] 5% | [5]; at 11.0 µM 1% | [5]; at 33.0 µM 2% | [5]; [17] 6% | [5]; at 50.0 µM 50.6% | [5]; at 100.0 µM 12% | [6]; at 1.2 µM 0% | [6]; at 3.7 µM -1% | [6]; at 11.0 µM 1% | [6]; at 33.0 µM -26% | [6]; at 100.0 µM 2% | [7]; [16] 9% | [7]; [17] 10% | [8]; at 1.2 µM 0% | [8]; at 3.7 µM -1% | [8]; at 11.0 µM 0% | [8]; at 33.0 µM 2% | [8]; at 100.0 µM 5% | [9]; [16] 48% | [9]; [17] 45% | [9]; at 50.0 µM 59.9% | [10]; at 1.2 µM -8% | [10]; at 3.7 µM -1% | [10]; [16] -18% | [10]; at 11.0 µM -31% | [10]; at 33.0 µM 8% | [10]; [17] -3% | [10]; at 50.0 µM 56.5% | [10]; at 100.0 µM 3% | [11]; at 1.2 µM 0% | [11]; at 3.7 µM 1% | [11]; at 11.0 µM -1% | [11]; at 33.0 µM -1% | [11]; at 100.0 µM -2% | [12]; at 1.2 µM 2% | [12]; at 3.7 µM 2% | [12]; at 11.0 µM 3% | [12]; at 33.0 µM -22% | [12]; at 100.0 µM 9% | [13]; at 1.2 µM 2% | [13]; at 3.7 µM 3% | [13]; at 11.0 µM 3% | [13]; at 33.0 µM 0% | [13]; at 100.0 µM -3% | [14]; [16] 5% | [14]; [17] 10% | [14]; at 50.0 µM 33% | [15]; at 1.2 µM -15% | [15]; at 3.7 µM 3% | [15]; at 11.0 µM -10% | [15]; at 33.0 µM -2% | [15]; at 100.0 µM -12%

O=[N+]([O-])c1cc(F)c(F)cc1Sc1cc(F)c(F)cc1[N+](=O)[O-]
active: [1]; at 11.0 µM 85% | [1]; at 33.0 µM 98% | [1]; at 100.0 µM 98% | [2]; at 11.0 µM 96% | [2]; at 33.0 µM 98% | [2]; at 100.0 µM 98% | [3]; at 11.0 µM 80% | [3]; at 33.0 µM 99% | [3]; at 100.0 µM 96% | [4]; at 11.0 µM 91% | [4]; at 33.0 µM 98% | [4]; [17] 98% | [4]; at 50.0 µM 98.4% | [4]; at 100.0 µM 97% | [5]; at 11.0 µM 83% | [5]; at 33.0 µM 99% | [5]; [17] 98% | [5]; at 50.0 µM 98.5% | [5]; at 100.0 µM 98% | [6]; at 11.0 µM 83% | [6]; at 33.0 µM 98% | [6]; at 100.0 µM 97% | [8]; at 11.0 µM 75% | [8]; at 33.0 µM 99% | [8]; at 100.0 µM 95% | [9]; [17] 97% | [9]; at 50.0 µM 96.8% | [10]; at 11.0 µM 76% | [10]; at 33.0 µM 98% | [10]; [17] 97% | [10]; at 50.0 µM 98.5% | [10]; at 100.0 µM 98% | [11]; at 11.0 µM 91% | [11]; at 33.0 µM 99% | [11]; at 100.0 µM 96% | [12]; at 11.0 µM 90% | [12]; at 33.0 µM 99% | [12]; at 100.0 µM 97% | [13]; at 11.0 µM 92% | [13]; at 33.0 µM 99% | [13]; at 100.0 µM 97% | [14]; [16] 82% | [14]; [17] 97% | [14]; at 50.0 µM 98.6% | [15]; at 11.0 µM 94% | [15]; at 33.0 µM 98% | [15]; at 100.0 µM 97%
inactive: [1]; at 1.2 µM -4% | [1]; at 3.7 µM 8% | [2]; at 1.2 µM 30% | [2]; at 3.7 µM 68% | [3]; at 1.2 µM -4% | [3]; at 3.7 µM 3% | [4]; at 1.2 µM 6% | [4]; at 3.7 µM 27% | [4]; [16] 66% | [5]; at 1.2 µM -2% | [5]; at 3.7 µM 14% | [5]; [16] -2% | [6]; at 1.2 µM 1% | [6]; at 3.7 µM 17% | [8]; at 1.2 µM -2% | [8]; at 3.7 µM 1% | [9]; [16] 27% | [10]; at 1.2 µM -3% | [10]; at 3.7 µM 5% | [10]; [16] 49% | [11]; at 1.2 µM 0% | [11]; at 3.7 µM 12% | [12]; at 1.2 µM 0% | [12]; at 3.7 µM 7% | [13]; at 1.2 µM 6% | [13]; at 3.7 µM 32% | [15]; at 1.2 µM 38% | [15]; at 3.7 µM 69%

Cc1ccc(NC(=O)/C(CC2N=c3c(ccc4c(O)c5ccccc5c(O)c34)=NC2O)=N/NC(C)(C)C)cc1 (stereo not drawn)
active: [4]; at 50.0 µM 77.6%
inactive: [1]; at 1.2 µM -19% | [1]; at 3.7 µM 2% | [1]; at 11.0 µM -2% | [1]; at 33.0 µM 8% | [1]; at 100.0 µM -6% | [2]; at 1.2 µM 16% | [2]; at 3.7 µM 34% | [2]; at 11.0 µM 44% | [2]; at 33.0 µM 50% | [2]; at 100.0 µM 54% | [3]; at 1.2 µM 16% | [3]; at 3.7 µM 5% | [3]; at 11.0 µM -1% | [3]; at 33.0 µM 22% | [3]; at 100.0 µM 22% | [4]; at 1.2 µM 17% | [4]; at 3.7 µM 23% | [4]; [16] -3% | [4]; at 11.0 µM 30% | [4]; at 33.0 µM 54% | [4]; [17] 65% | [4]; at 100.0 µM 65% | [5]; at 1.2 µM 15% | [5]; at 3.7 µM 18% | [5]; [16] 13% | [5]; at 11.0 µM 38% | [5]; at 33.0 µM 44% | [5]; [17] 25% | [5]; at 50.0 µM 1.25%
